The full ranking holds about 33,000 sequences; the median of “E-score (-0.5 to 0.5)” is about -0.013, and the highest 2% start at about 0.3. Many of the other results were omitted from the sample, so the highest values are more common in it than they were.
biological target: T1, Msn1 (UniProt P22148); assay: PBM E-score (8-mer binding enrichment) (E-score (-0.5 to 0.5)); higher = stronger / more preferred TF binding; conditions: protein concentration: 200 nM; construct: GST-full length
T1 sequence: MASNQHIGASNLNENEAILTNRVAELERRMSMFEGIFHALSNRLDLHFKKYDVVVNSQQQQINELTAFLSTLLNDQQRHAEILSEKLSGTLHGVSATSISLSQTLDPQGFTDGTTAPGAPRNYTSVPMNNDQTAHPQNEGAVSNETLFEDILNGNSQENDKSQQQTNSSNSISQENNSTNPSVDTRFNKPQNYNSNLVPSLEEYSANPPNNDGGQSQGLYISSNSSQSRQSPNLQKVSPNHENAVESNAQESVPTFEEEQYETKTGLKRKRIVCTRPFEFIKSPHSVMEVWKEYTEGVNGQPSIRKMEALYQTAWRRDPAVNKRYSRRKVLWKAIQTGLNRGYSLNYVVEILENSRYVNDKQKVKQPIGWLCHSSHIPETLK
Outline: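 E-scores (a modified Wilcoxon-Mann-Whitney statistic) were assigned by the Universal PBM Analysis Suite to every ungapped eight-base word pooled with its reverse complement. The input came from universal all-10-mer Agilent arrays made double-stranded by primer extension and probed with GST-tagged yeast transcription factors at about 100-200 nM. Fluorescent anti-GST detected bound protein, and masliner normalised the scans.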

Sequence	PBM E-score
AAATGGAA	0.131
CACTAATA	0.0713
TGTCTTAA	0.375
AGCAGTTA	-0.0695
ACCGCGCC	-0.168
GCTTGAAC	0.187
AAATTAAC	0.0769
GCTCTCAC	-0.29
CTTGTCCA	0.464
CGCCAAGA	-0.142
ATTGTACA	0.242
AGTGACAA	0.302
GTGTACAC	0.162
ATCTTGCG	-0.0566
GCGGCTCC	-0.285
CTAGTAGC	-0.165
ATAAAGCC	-0.151
GGAACGAA	0.0279
ATCTTTGG	-0.0763
ATTGTCGG	0.318
AACCTACA	0.0149
AGACATTC	0.445
ATCGGACA	0.369
GCACCGAA	0.0642
CTCGGATA	0.157
ACTAAAAC	0.14

Sequence	PBM E-score
AGAGATTG	-0.0815
CCGAACAG	0.0877
GATTTTCA	0.209
GCACAGGA	0.0138
GGTCGCAA	-0.11
CTGGGCCC	-0.252
ATGTCCCG	0.474
CTAGACAC	0.0417
ATAAGGAT	0.161
GAGGGCCA	-0.104
AATATGCC	-0.141
CCAGCGCG	-0.158
ACTGTCCA	0.0386
CACATGCC	0.0209
CCGGACAC	0.288
ACTACGCA	-0.18
ACAAACAA	0.277
AGTACTTG	0.147
AGCCCTGC	-0.252
AGGATGTA	-0.0489
CATATGCC	0.00819
AAAGACAT	0.387
CACGACAA	0.256
ATCTTCCA	-0.148
CCGAACCC	-0.146
AAGACAGA	0.216

Sequence	PBM E-score
GACATAGC	0.295
ATCACGGA	0.136
CCTGGACG	-0.182
CCCAGGAC	0.0729
CACAAACC	-0.135
CGGCAGCC	-0.118
ATGTCGTA	0.395
CAGAAATA	0.0248
CGGGCAAG	0.0918
ACATATGG	0.262
AATTGGAT	0.157
AAAGATAT	0.113
ATGGCTGA	-0.133
AATTTGTG	0.186
CTTTGTTA	0.215
ATAGCATG	-0.207
TTATTAAA	0.29
AGTCCACG	-0.059
CAGACAGA	0.0672
TATGTCGA	0.289
CATATTAG	0.193
TACATAAA	0.15
CTTGGCCA	-0.0402
ATATATTG	-0.172
CCGACCCC	-0.354
ATCCGAGA	0.187

Sequence	PBM E-score
CTGAGAGA	-0.0585
AGCTGGTC	-0.0428
CACAGACC	0.0741
ACACGACA	0.225
ATTCCGGA	0.313
AGTACAAT	0.29
AACTTGTA	0.107
CTTTTGTC	0.455
CTGGTCCC	-0.218
CATGTCCC	0.459
TCCATCCA	-0.00245
CAAGTGAA	0.223
AGTTCTCC	-0.205
GACAGAAA	0.291
ACTAGCTG	0.0299
CTGGAGTC	-0.182
TACCCGCA	-0.0605
AGAGCGAA	-0.00578
ACCTCCTG	-0.169
TGTCACAA	0.378
AATACCTG	-0.0275
AGATTGTA	0.091
GGACATGA	0.467
GTCCAAAC	0.175
ATTCGGAG	0.0972
AGATTAAA	0.309

Sequence	PBM E-score
ACAAAACC	0.239
GACAAATC	0.473
ATGGAGCG	-0.0801
GCCCGCTA	-0.211
GAAGGACA	0.471
TAGGTAGA	0.0723
TAGCGTCA	-0.0365
CCTGCAAA	-0.188
GTATGTCA	0.35
ATCTGTCA	0.159
ACGACAAG	0.0652
TCAACGGA	-0.0103
ACGTTGCC	-0.241
CTGACAAA	0.37
AGTCTGAA	0.029
ATGACGAA	0.0573
CCACCACA	-0.214
GCTTTTCC	-0.0951
CCATGGAG	-0.119
ATTGTGTA	0.14
AACAAACA	0.133
AAAATTCG	0.232
TCTGGACA	0.381
ACCGGTAA	-0.0138
AGGTACAC	0.139
GATTGTCC	0.458

Sequence	PBM E-score
CAAGATGG	-0.0978
CGGACAAC	0.369
GAGTCATC	-0.114
ACCGTCGT	0.142
CGAGGGCG	-0.271
AGGTCCCA	-0.081
CGTCCGGA	0.331
AAGCCAAG	-0.237
CGAATGTC	0.386
CACAGACA	0.36
AAACGTCC	0.317
GCCGGAGA	0.0857
GGAGGGCC	-0.273
CTCTTGTA	0.035
AAATTGTA	0.222
ATCGAAAT	-0.151
AGTGTCCC	0.375
AAAAATGT	0.335
GTCGAGTA	-0.0563
CACATAAC	0.0195
AAATATAC	0.0952
TACAGACA	0.371
GCCGGTCC	-0.233
CTTGTCAA	0.162
ACACAAGC	0.0155
CCCATGTA	0.0749

Sequence	PBM E-score
GGACAATA	0.464
CCAGGACG	0.109
ATATTCCA	0.212
ATTTCTCG	0.255
ATACAAAG	0.254
CGCCAACG	-0.126
ACATTAGC	0.147
CAAGACAG	0.0634
CCACAACC	-0.0582
GTGGACGA	0.18
AACTAATA	0.326
TAATGAAA	0.226
GCTTTAGA	-0.0753
AGTATCAA	0.217
CCTGGACA	0.417
GTTGTCGA	0.00891
GTACAAAA	0.416
GTTGAATA	0.0705
GCGCAGAA	0.0474
ATGTACAC	0.268
TGGCCAAA	0.0563
ATTGTCGA	0.144
TATGACCA	0.0481
AGCGCGTG	-0.133
GACATAAA	0.44
TACGGGGA	-0.11

Sequence	PBM E-score
TGAGAGAA	0.00621
ACGGTCGG	-0.0232
ATTCGGAA	0.167
GAAGACAC	0.181
ATAGTCTA	-0.0808
GATTGTAC	0.0546
CGACAGGC	-0.152
ACTGTCTA	0.022
ACGTCCTG	0.0274
AGTCCAAA	0.214
AAGTGCGC	-0.108
CGACAAAG	0.294
GCGGGACC	-0.22
CGGAGGAA	-0.131
TGTCCGAA	0.452
CTACACGC	-0.145
ACAAACGC	0.172
TACAAGTA	0.0835
GAGATCAC	-0.035
AATCTACA	0.058
ATGTACGA	0.215
GATGGAAA	-0.126
CAATTGTC	0.445
CGGTACAG	0.054
ACTTACTG	-0.113
AAGCTAAA	0.12

Sequence	PBM E-score
ATTGTTAA	0.0881
GGGTACAA	0.198
CACACTGG	-0.259
CACATACA	0.0971
AGATGTCA	0.309
ACGATAGT	0.0402
ATGTCAGA	0.265
TCGGACAA	0.457
CCTTAATC	-0.105
TAGAAGGA	-0.21
GTCTCAGA	0.0346
ATCCGAAG	0.0243
CTCTGAGA	-0.0856
AATATGTG	0.181
GTGTCCCA	0.439
CTCAGACA	0.317
CGAATGAC	0.258
CCTTGTCA	0.0263
TATGTCCA	0.465
ACGAGGCG	0.0795
AATATTAA	0.318
GTCCGACA	0.322
CGTTGCAG	-0.0934
GCATGGGC	-0.183
ATCGCAAC	-0.0713
AGGACTAT	-0.131

Sequence	PBM E-score
CCTGATAC	0.12
AAAAATGG	0.311
ATTTGGAC	0.366
ATGCAGAG	-0.253
GTCAGGAA	0.0369
ATGGACAC	0.437
ATGACACG	0.214
CCTGTCCG	0.117
GCCCGTTA	-0.266
ATACCCAA	0.195
CTGTCGTA	-0.0467
AGTAGGCA	-0.07
GACATGCC	0.337
ACATATCG	0.231
CATGTGTC	0.298
ATCCGGAA	0.215
GCGTCTAC	-0.0433
AACAAAGC	-0.00117
CAGGACAC	0.407
GGATTTCA	0.0863
CGCTGACG	-0.24
ACTGTCAC	0.00673
AGGTCTAC	-0.0162
ATTTGCAA	0.103
AAATGAAA	0.305
CGACATGA	0.207

Sequence	PBM E-score
CTGGGGTC	-0.217
TGTGACAA	0.377
ATTGTCCA	0.466
AGGGCCTC	-0.236
ATATGACA	0.304
AACGACAG	-0.0454
ATTAAAAA	0.327
AGTTTGTA	0.182
TAGGACTA	0.257
CCTGTTGA	-0.00042
CTCCGAGA	0.152
AAGGAGAT	-0.164
ACAAGGAG	0.0113
AATGCCCC	-0.197
CAAGATCC	0.0979
ACGCTAAT	-0.223
CACCTGAG	-0.0701
CCTTGTCG	0.0372
TAAAGTGA	0.0769
AGAAGCTA	-0.135
AGCTCTTA	-0.0201
GCCAGGAC	0.212
ACCTTCTG	-0.0438
AGAGACCT	-0.012
AGTACAAA	0.44
ACCCTTAT	-0.0336

Sequence	PBM E-score
TGCGACCA	0.0994
GGACTTTA	0.328
CGACATCA	0.125
CGACAGAA	0.167
CAGATGTA	-0.0817
GACAAAGC	0.393
TACACGGA	0.303
GCACAAAC	0.0596
GACATGTC	0.455
GAGAACTC	-0.162
CATTGCGA	-0.0316
CTTTGCTA	-0.0573
ATCTTGAG	0.0323
ACATGTCA	0.358
TCAGCTCA	-0.149
GTATGGAC	0.335
ACAAGACA	0.34
ACACGGAC	0.32
AAGTACAG	0.0535
ACTAAAAA	0.309
GAACAATA	0.144
ATTGTCTA	0.391
AAAAAAGC	-0.0879
TAGGGTGA	-0.1
TCCGGAGA	0.0632
TTGCCAAA	-0.0227

Sequence	PBM E-score
CCACCCAG	-0.0137
GAAGTCCA	0.212
TATTGAGA	0.208
AGATGTAA	0.102
AACGGACT	-0.00389
AGTAAAAC	-0.0534
CATGTCTC	0.343
CAAGGACC	0.0568
AGGACACA	0.472
TACATACA	0.207
ATCACTAC	-0.126
ACGAGGAC	0.324
GCTCGAAA	-0.00351
CTCTTGTC	0.339
TCCGAGAA	0.346
TTACATAA	0.0155
TTCCTAAA	0.0739
CGAGTTGA	0.0114
ATGGACAT	0.484
GAGACAAA	0.442
GACGCGAA	0.0618
GCTACACC	-0.162
ATGTCATA	0.448
ATGGACGA	0.273
AAGACTAT	-0.0507
CGTCCCTA	-0.0646

Sequence	PBM E-score
ATTTAATA	0.336
CCAAATAC	-0.058
CCACTTGC	-0.132
AAGCGAGC	-0.0286
ACAAAGGC	0.098
CGGCGACA	0.0783
GCGGTAGC	0.041
TTGACAAA	0.266
ACCCGTCC	-0.0862
AAACCTTC	-0.288
CTTTGTAA	0.168
GAGGACAA	0.466
CCTGCTAC	0.017
